# The panel holds about 83,000 compounds, 20% with a hit somewhere; the sample as a whole holds those more often.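 In brief: 96-well plates, 48 h treatment, single concentration, percent growth endpoint.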 A number with no mark means an inactive call. The source made the active and inactive calls. Rule for the calls: active = growth percent below 10; inactive = the rest.
# Tested on: HL-60(TB) leukemia
# Assay: NCI-60 one-dose screen, 48 h (100 = growth as untreated, 0 = no growth, -100 = all killed)
# Settings: 10 µM unless noted
row,SMILES,growth
1,Oc1ccccc1N=Cc1c(O)ccc2ccccc12,8.97% (active)
2,CN1C(=C2C(=O)OC(C)(C)OC2=O)CCC1C(=O)NCc1ccc(Cl)cc1Cl (centres undefined),83.7%
3,COc1ccc(Nc2nc(N)nc3c2CCc2occc2-3)cc1,88.8%
4,O=C(CCCCCCSc1nc(-c2ccccc2)cc(-c2ccccc2)n1)NO,-33.2% (active)
5,CC(=O)O[C@H]1CC[C@]2(C)[C@H]3CC=C4[C@@H]5CC(C)(C)CC[C@]5(C(=O)NCCNCCNCCN)CC[C@@]4(C)[C@]3(C)CC[C@H]2C1(C)C,-42.8% (active)
6,COc1ccc(N2CCN(CC(=O)N3CCN(c4nnc(-c5ccccc5)c(-c5ccccc5)n4)CC3)CC2)cc1,-36.3% (active)
7,CCC1N=C(N)N=C(N)N1c1ccc(Cl)cc1 (centres undefined),75.4%
8,Cc1cccc2c1C[C@@]1(C2=O)C(c2ccc(C(C)(C)C)cc2)=NOS1=O (some centres undefined),100%
9,CCOC(Cc1c(N)[nH]c(=S)[nH]c1=O)OCC,90.3%
10,COc1cc(C2C3=C(COC3=O)N(CCO)c3cc4c(cc32)CCC4)cc(OC)c1O (centres undefined),-8.61% (active)
11,O=C(Cn1nncc1CN1C(=O)CSC1=O)Nc1ccc(F)cc1,100%
12,CCOC(=O)C(c1ccccc1)N1C(=O)c2ccccc2C1=O (centres undefined),115%
13,N#Cc1c(-c2ccccc2)cc(-c2ccccc2)n(CCCC(=O)O)c1=O,103%
14,Cn1c(=O)c2c(nc(NC3=NS(=O)(=O)c4ccccc43)n2Cc2ccccc2)n(C)c1=O,112%
15,COc1ccc(Nc2cc(C)nc(NCCCNc3ccnc4cc(Cl)ccc34)n2)cc1,-75.7% (active)
16,C[C@@H]1N=C(c2ccc3ccccc3n2)Nc2nc3ccccn3c2C1=O,97.6%
17,CNC(=O)c1cc(Oc2ccc(NC(=O)c3nc(S(C)(=O)=O)n(C)c3-c3ccc(F)cc3)cc2)ccn1,69.8%
18,NC(=O)CN1CCN(c2ccccc2Cl)CC1,92.4%
19,CC(C)(C)c1ccc(NS(=O)(=O)c2ccc3nc(NC(=O)c4cnccn4)[nH]c3c2)cc1,-21.9% (active)
20,CC1(C)CC(C(=O)OCCCCCCCCCCC[P+](c2ccccc2)(c2ccccc2)c2ccccc2)C(C)(C)N1O (centres undefined),-70.8% (active)

row,SMILES,growth
1,Clc1ccc(-c2nc(-c3ccco3)cn3ccnc23)cc1,102%
2,CSc1nnc(C2=CC(=O)c3ccccc3C2=O)n1-c1ccccc1,4.64% (active)
3,CC(=O)Nc1nc(C)c(C(=O)N/N=C/N2CCOCC2)s1,188%
4,CCN(CC)CCCC(C)Nc1c2ccc(Cl)cc2nc2cc(OC)c(OC)cc12 (centres undefined),6.67% (active)
5,O=C1C(Br)=C(c2ccccc2)C(=O)C(Br)=C1c1ccccc1,78.6%
6,CC1(C)N=C(N)N=C(N)N1c1cccc(CCCCc2ccccc2)c1,-76% (active)
7,Cc1ccc(/C=C/c2c(C(=O)/C=C/c3ccccc3)c(C)nc3ccccc23)cc1,14.8%
8,Cc1ccc(S(=O)(=O)/C(=C\c2ccc(Cl)cc2)C(=O)c2ccccc2)cc1,97.1%
9,CCNC(=S)n1nc(SC)c(C(=O)OCC)c1N,100%
10,NS(=O)(=O)c1ccc(-n2ncc3c(=O)[nH]c(CN4CCN(c5cc6c(cc5F)c(=O)c(C(=O)O)cn6C5CC5)CC4)nc32)cc1,98%
11,Cc1nc2ccccc2c(/C=C/c2ccc(Cl)cc2)c1C(=O)/C=C/c1ccc(C(F)(F)F)cc1,-37% (active)
12,CCCCCCN1CCN(Cc2ccc(N(CC)CC)cc2)C(=O)C1=O,-19.1% (active)
13,Cc1ccc(-c2nc(N3CCN(C(=O)c4ccc(OC(F)(F)F)cc4)CC3)c3ccccc3n2)cc1,97.5%
14,Cc1[nH]nc(C(N)=O)c1[N+](=O)[O-],129%
15,c1ccc2nc(Cn3cc[n+](Cc4ccc5ccccc5n4)c3)ccc2c1,8.58% (active)
16,NC(CCCC(N)C(=O)c1ccccc1)C(=O)O (centres undefined),94.3%
17,COc1ccc2cc(-c3cnc4nonc4n3)ccc2c1,-12% (active)
18,COc1ncc(-c2ccc3nccc(C#CCN4CCN(S(C)(=O)=O)CC4)c3c2)cc1NS(=O)(=O)c1ccc(F)cc1F,-18.6% (active)
19,CC(COC(=O)c1ccccc1)N1CC2CCC(C1)O2 (centres undefined),101%

# Source: PubChem BioAssay (NCI)
